DUX4 inh: DUX4-mediated transcription inhibition. 293T-iDUX4 ZSCAN4-Gaussia luciferase reporter, 24 h; hits give low values. activity change, negative = inhibition, % (test concentration not listed). AID 1224904. 0.8% of 37,000 active;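 active = mean inhibition of at least 10% in the main channel, exceeding the control channel by a set limit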;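 also: 0% = median of neutral control wells and -100% = median of positive control wells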
Starred values were filed as active, the others as inactive; ! = repeats disagree. The sample as a whole holds a higher share of hits than the screen did.

SMILES	DUX4 inh
COCC(=O)N1CC2(CCN(Cc3cncnc3)CC2)c2c(n(C)c3cc(OC)ccc23)[C@H]1CO	32
OC[C@H]1[C@H](c2ccc(C#Cc3ccccc3)cc2)[C@H]2CN(CC3CCOCC3)CCCCN21	-8
Cc1ccc(-c2ccc(C3[C@@H]4CN(Cc5cccnc5)C[C@H]3N4)cc2)cc1 (stereo not given in full)	-22*!
COc1ccc(NC(=O)N2C[C@@H]3N[C@H](C2)C3c2ccc(-c3cccc(F)c3)cc2)cc1 (stereo not given in full)	-4
COc1ccc2c3c(n(C)c2c1)[C@@H](CO)N(C)CC31CN(C(=O)c2ccccc2F)C1	-35*
CCS(=O)(=O)Nc1ccc2c(c1)C(=O)N(C)[C@H]1CC[C@@H](CC(=O)OC)O[C@H]1CO2	2
C[C@@H]1CN([C@H](C)CO)C(=O)c2cc(C#CCN(C)C)cnc2O[C@H]1CN(C)Cc1cccc(C(=O)O)c1	-5
CCN1[C@@H]2c3ccc(C4=CCCC4)c(=O)n3C[C@H]1[C@H](CO)[C@H]2C(=O)NCc1ccccn1	-1
Cc1cccc(-c2ccc(C3[C@@H]4CN(Cc5cccnc5)C[C@H]3N4)cc2)c1 (stereo not given in full)	20
CC(C)CC#Cc1ccc([C@@H]2[C@H]3CN(S(=O)(=O)c4ccc(F)cc4)CCCCN3[C@H]2CO)cc1	-22*
CC(C)C#Cc1ccc([C@@H]2[C@H]3CN(C(=O)c4ccc(F)cc4)CCCCN3[C@H]2CO)cc1	-26*
O=C(Cc1ccncc1)N1C[C@@H]2N[C@H](C1)C2c1ccc(/C=C/c2ccccc2)cc1 (stereo not given in full)	-28*!
COc1cccc(CN2[C@@H](CO)[C@@H](c3ccccc3)C23CN(C(=O)C2CCC2)C3)c1	-6
CC(C)NC(=O)N1Cc2cc(C(=O)NCC(F)(F)F)nc(-c3cccc(-c4cc5ccccc5o4)c3)c2[C@H]1CCO	0
C[C@H](NC(=O)C[C@@H]1C[C@H]2c3cc(NC(=O)Nc4ccc(C(F)(F)F)cc4)ccc3O[C@H]2[C@H](CO)O1)c1ccccc1	-14*
COc1cccc(CN2[C@@H]3CNC[C@H]2[C@H]3c2ccc(-c3ccccc3OC)cc2)c1	8
C/C=C/c1ccc(C2[C@@H]3CN(C(=O)Cc4ccccc4)C[C@H]2N3)cc1 (stereo not given in full)	8
O=C(C[C@@H]1CC[C@@H]2[C@H](COC[C@H](O)CN2S(=O)(=O)c2ccccc2Cl)O1)N1CCC(Cc2ccccc2)CC1	-9
COc1ccccc1CN(C)C[C@@H]1OCc2ccccc2-c2c(n(C)c3ccccc23)C(=O)N([C@@H](C)CO)C[C@@H]1C	-32*
CN1C(=O)c2cc(NC(=O)Nc3ccc(Cl)cc3)ccc2OC[C@@H]2O[C@H](CC(=O)NCCN3CCCCC3)CC[C@@H]21	3
COC(=O)C[C@@H]1CC[C@H]2[C@@H](COC[C@@H](O)CN2C(=O)Nc2ccccc2OC)O1	8
C/C=C/c1ccc([C@@H]2[C@@H](CO)N(C(C)=O)[C@H]2CN(C)S(C)(=O)=O)cc1	-5
O=C(C[C@H]1C=C[C@@H](NC(=O)C2CCC2)[C@H](CO)O1)NCc1ccccc1Cl	2
CN1CCN(C(=O)[C@H]2[C@H](CO)[C@H]3Cn4c(cccc4=O)[C@@H]2N3Cc2ccncc2)CC1	0
C[C@@H]1CN([C@H](C)CO)C(=O)c2c(c3ccccc3n2C)-c2ccccc2CO[C@@H]1CN(C)S(C)(=O)=O	17
SMILES	DUX4 inh
COc1cccc(CN2[C@@H]3CNC[C@H]2C3c2ccc(-c3ccc(C#N)cc3)cc2)c1 (stereo not given in full)	4
CO[C@H](CN(C)C(=O)c1ccc2c(c1)OCO2)[C@@H](C)CN([C@@H](C)CO)S(=O)(=O)c1ccc(C)cc1	-1
CO[C@H]1CN(C)C(=O)c2cc(C#N)ccc2OCC[C@H]2CC[C@@H](OC)[C@@H](CN(C)C(=O)[C@@H]1C)O2	0
COc1cccc(-c2ccc(C3[C@@H]4CN(S(=O)(=O)c5cccc(Cl)c5)C[C@H]3N4)cc2)c1 (stereo not given in full)	-7
COc1ccccc1CN1[C@@H]2CNC[C@H]1C2c1ccc(-c2ccc(C#N)cc2)cc1 (stereo not given in full)	1
COc1ccccc1CN1[C@@H](CO)[C@@H](c2ccccc2)C12CN(C(C)=O)C2	3
COc1ccc(C#Cc2ccc([C@H]3[C@@H](CO)N4C(=O)CN(C(=O)c5cccnc5)C[C@@H]34)cc2)cc1	2
CCC(=O)N1CC[C@@H]2[C@@H](CO)N(C)c3ccc(-c4ccccc4)cc3[C@@H]21	-1
CCCNC(=O)N1C[C@H]2[C@@H](c3ccccc31)[C@H](CO)N2Cc1ccc(OC)cc1	-4
O=C(Nc1ccc(F)cc1)N1CCCCN2[C@H](C1)[C@H](c1ccc(C#CC3CC3)cc1)[C@@H]2CO	24
CN(C)C(=O)[C@H]1[C@H](CO)[C@H]2Cn3c(ccc(C4=CCCCC4)c3=O)[C@H]2N1Cc1ccc2c(c1)OCO2	6
COc1ccc2c3c([nH]c2c1)[C@@H](CO)N(Cc1ccccc1F)CC31CN(C(=O)C2CCOCC2)C1	-5
Cc1ccc(S(=O)(=O)N[C@@H]2C=C[C@H](CC(=O)NC3CCCCC3)O[C@H]2CO)cc1	4
Cc1ccccc1-c1ccc([C@@H]2[C@@H](CO)N3C(=O)CN(C(=O)Nc4ccccc4)C[C@H]23)cc1	-8
CC(=O)N1CC[C@H]2[C@@H]1c1cc(-c3ccc(C#N)cc3)ccc1N(C)[C@H]2CO	21
CN(C)CCCNC(=O)C[C@@H]1CC[C@H]2[C@@H](COc3ccc(NC(=O)C4CCC4)cc3C(=O)N2C)O1	-4
CN(C)C(=O)C[C@@H]1C=C[C@H](NC(=O)C2CCOCC2)[C@H](CO)O1	-1
COc1ccc(C#Cc2ccc([C@@H]3[C@H](CO)N4CCCCN(Cc5ccncc5)C[C@@H]34)cc2)cc1	0
OC[C@@H]1[C@H](c2ccc(C#Cc3cccnc3)cc2)[C@H]2CN(Cc3ccccc3F)CCCCN12	-57*
COc1cccc(CN2[C@H](CO)[C@@H](c3ccccc3)C23CN(C(=O)C2CC2)C3)c1	-6
COc1cccc(-c2ccc([C@@H]3[C@@H](C#N)N(C(=O)c4ccccn4)[C@@H]3CO)cc2)c1	-4
C/C=C/c1ccc([C@@H]2[C@H]3CN(CCC(F)(F)F)CCCCN3[C@H]2CO)cc1	5
CCCNC(=O)N1CC2(C1)CN(Cc1ccccc1)[C@@H](CO)c1[nH]c3cc(OC)ccc3c12	-10*
COc1ccccc1NC(=O)N(C)C[C@H]1OCc2ccccc2-c2c(n(C)c3ccccc23)C(=O)N([C@H](C)CO)C[C@H]1C	-3
C[C@@H]1CC=CCCNC(=O)[C@H](C)N(C)C(=O)c2ccccc2O1 (mixture of isomers)	7
COCC#Cc1ccc([C@@H]2[C@@H](CO)N3C(=O)CN(C(=O)c4ccncc4)C[C@H]23)cc1	19
C[C@H](CO)N1C[C@H](C)[C@H](CN(C)CC2CCOCC2)Oc2cc(C#Cc3ccccc3F)ccc2S1(=O)=O	-1
O=C(C[C@@H]1C[C@@H]2c3cc(NC(=O)Nc4ccc(C(F)(F)F)cc4)ccc3O[C@@H]2[C@@H](CO)O1)NCc1ccc2c(c1)OCO2	-7
C[C@@H]1CCCCO[C@@H](CN(C)Cc2ccc(C(=O)O)cc2)[C@H](C)CN([C@H](C)CO)C(=O)c2cc(NC(=O)NC3CCCCC3)ccc2O1	2

Screens as filed in PubChem BioAssay.
